# Screens deposited in PubChem by National Center for Advancing Translational Sciences (NCATS).
# A selection: hits, their analogues and other compounds. The true share with any hit is near 6.8%.
# TSG101-PTAP inh: blocks PTAP/TSG101 interaction to inhibit HIV-1 budding; Potency, µM (titrated, usually from 115 µM), for the others: at the top dose activity change, negative = inhibition, actives largely listed as inhibitors; AID 493005; Q99816; Fluorescence polarization, FITC-PTAP peptide / Tsg101 binding; 340,000 tested, under 10 active; active means well fitted inhibition curve with a large enough effect in the main read-out, with a control signal flat, not every such curve was filed as active; inconclusive means small, poorly fitted or top-dose-only effect, or effect the other way, or a change in a side signal; inactive means no such curve, though single readings can be large or run the other way; further: % of control where 0% means no effect
# Target sequence (Q99816 whole entry, looked up): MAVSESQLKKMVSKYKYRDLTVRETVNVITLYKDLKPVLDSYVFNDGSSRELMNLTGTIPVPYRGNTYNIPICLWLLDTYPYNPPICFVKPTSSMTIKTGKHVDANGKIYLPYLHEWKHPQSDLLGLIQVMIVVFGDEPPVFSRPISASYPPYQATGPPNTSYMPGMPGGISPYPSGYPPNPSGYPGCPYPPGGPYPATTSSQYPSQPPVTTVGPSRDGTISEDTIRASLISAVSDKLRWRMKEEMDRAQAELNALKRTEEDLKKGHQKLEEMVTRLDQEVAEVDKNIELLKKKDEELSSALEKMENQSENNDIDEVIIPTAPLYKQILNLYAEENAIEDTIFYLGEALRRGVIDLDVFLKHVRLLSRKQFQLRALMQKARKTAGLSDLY
#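 Fluorescence polarization binding of Tsg101 binding domain (10 uM final) to FITC-labeled PTAP peptide (50 nM final) in HEPES pH 7.5 buffer with NaCl, Tween 20, EDTA, TCEP. Compounds added before peptide; binding 20 min at RT.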
# PINK1 modulator: modulators of PINK1 expression; 0.2% of 410,000 active; AID 624263; Potency, µM (top dose mostly 76.6 µM), for the others: at the top dose activation (PINK1 increase), most hits filed as activators; PINK1 immunofluorescence, high-content cytometry, 24 h; active means well fitted activation curve with a large enough effect; inconclusive means small, poorly fitted or top-dose-only effect; cell line not stated here; further: % of control where 0% means no effect; nearly all actives have a fitted effect of over 65% in size
#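 Readout is PINK1 immunofluorescence, quantified alongside mitochondrial, cell and nuclear markers by laser-scanning microplate cytometry. Cells from a stable line were exposed to compound titrations (5 concentrations) for 24 hours, with CCCP controls.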
# KB-V1 MDR tox: KB-V1 MDR subline cytotoxicity. KB-V1 MDR cells viability, CellTiter-Glo, 72 h. Potency, µM (doses to about 46.1 µM), actives largely listed as cytotoxic. 3.4% of 400,000 active. AID 1347076; further: on the % scale 0 is the no-effect control and ±100 the full control effect; nearly all actives have a fitted effect of over 60% in size
#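 In this primary screen, KB-V1 cells overexpressing P-gp are incubated with library compounds (lowest to highest concentration) for 72 h at 37 degrees C before a luminescent ATP viability read.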
# SW480 rereplic: inducers of DNA re-replication in SW480 colon cancer cells | SW480 DNA re-replication, Hoechst DNA content imaging, 48 h | AID 624297 | 1.8% of 340,000 active | Potency, µM (doses to about 46.1 µM), inactives show top-dose re-replication activation, usual class: activators; further: % of control where 0% means no effect; nearly all actives have a fitted effect of over 55% in size
#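 Treated cells incubate 48 hr (37 C, 5% CO2), are stained 40 min with Hoechst, and nuclear fluorescence is enumerated; a rise in nuclei with high DNA signal marks re-replication.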
# MCF10A rerep: DNA re-replication induction in MCF 10a cells; 2.9% of 350,000 active; MCF 10A DNA re-replication, Hoechst nuclear intensity, 48 h; AID 624296; Potency, µM (doses to about 46.1 µM), inactives show at the top dose activity, positive = re-replication, hits mostly activators; further: % of control where 0% means no effect; nearly all actives have a fitted effect of over 50% in size
# KB-3-1 tox: KB-3-1 parental cell cytotoxicity | KB-3-1 viability, CellTiter-Glo ATP luminescence, 72 h | Potency, µM (top dose mostly 46.1 µM), hits mostly cytotoxic | 1.4% of 400,000 active | AID 1347075; further: on the % scale 0 is the no-effect control and ±100 the full control effect; nearly all actives have a fitted effect of over 60% in size
#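 Cytotoxicity in the drug-sensitive parental line KB-3-1 was scored as loss of CellTiter-Glo luminescence following 72 h incubation with compound. Values come from curve fitting of normalized concentration-response data.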
# * hit, by the source's call; i = inactive; u = inconclusive; x = no result shown; [ ] = dose if it differs, or a comment. Unless noted, the call rests on the fitted dose curve; in most records, active means well fitted curve in the direction sought with a large enough effect; inconclusive means small, poorly fitted or top-dose-only effect, or another doubt; inactive means no such curve, though single readings can be large; an effect the other way counts as inactive or inconclusive. Potency means the concentration at half of the fitted maximal effect.
SMILES,TSG101-PTAP inh,PINK1 modulator,KB-V1 MDR tox,SW480 rereplic,MCF10A rerep,KB-3-1 tox
N#CNC(=Nc1cccc(F)c1)SCc1ccccc1F,-5%,u,u,3%,4.6µM*,i
COc1ccc(NC(=O)c2ccc(CN3CCN(c4ccccc4)CC3)cc2)cc1,-2%,4%,i,1%,u,i
CCC(C)N1C(=O)/C(=C/c2c(NCCCOC(C)C)nc3c(C)cccn3c2=O)SC1=S (centres undefined),u,11%,6.5µM*,-2%,4%,i
CCOc1ccccc1NC(=O)c1cc(SC)ccc1Cl,0%,5%,u,18µM*,u,i
COc1cc(-c2ccc3ncnc(NCc4ccc(C)o4)c3c2)cc(OC)c1OC,x,x,i,x,x,u
COc1ccc(C(=O)NCCc2sc(-c3cccc(F)c3)nc2C)cc1,x,2%,i,x,x,i
CCOc1ccc(-n2nc3c(=O)n(CCN4CCCCC4)nc(C)c3c2C)cc1,0%,0%,i,23µM*,0%,i
CCN(CC)CCC[C@H](C)Nc1c2ccc(Cl)cc2nc2ccc(OC)cc12,x,x,x,u,13µM*,x
COc1cc(CNC2CCCC2)cc(Cl)c1OCc1ccccc1Cl,-3%,u,21µM*,u,16µM*,u
COc1ccc(S(=O)(=O)Nc2cccc(N(C)S(C)(=O)=O)c2)cc1C,-10%,7%,15µM*,-67%,-8%,u
O=C(CC1(O)C(=O)N(Cc2ccccc2Cl)c2ccccc21)c1ccco1 (centres undefined),-7%,-1%,u,18µM*,u,u
CSc1ccc(S(=O)(=O)NC2CCCCCC2)cc1,-4%,x,u,-4%,9.2µM*,i
Cc1[nH]c2ccccc2c1C(C[N+](=O)[O-])c1ccco1 (centres undefined),-1%,0%,i,u,13%,i
CC(C)C[C@@H](CN=[N+]=[N-])N1CCN(CCc2ccccc2)CCC1=O,x,x,i,x,x,i
Cc1cccc(NC(=O)C2CCCN(c3nc4ccccc4s3)C2)c1C (centres undefined),x,0%,i,x,x,i
O=C(C1CCCCC1)N(Cc1cccnc1)c1nc2ccc(F)cc2s1,x,2%,x,x,x,x
C=CCn1c2ccccc2c(=O)c2cc(C#Cc3cc(OC)cc(OC)c3)ccc21,4%,1%,i,6.5µM*,u,i
O=C(CN1C(=O)NC2(CCCCCCC2)C1=O)NC1CCCc2ccccc21 (centres undefined),-2%,-1%,i,x,-5%,i
O=C(Nc1nc2ccccc2s1)c1cc(-c2ccccc2)nn1-c1ccccc1,0%,1%,21µM*,14%,u,u
c1ccc2c(c1)CCCN2,x,x,i,x,x,i
CCC1(c2ccc(F)cc2)NC(=O)N(CC(=O)N2CCc3ccccc32)C1=O (centres undefined),-1%,5%,i,-23%,4%,i
O=C(/C=C/c1ccc(S(=O)(=O)N2CCOCC2)cc1)Nc1ccc(F)c(F)c1F,2%,11%,21µM*,-5%,3%,u
Nc1c(C(=O)NCCN2CCOCC2)c2nc3ccccc3nc2n1-c1cccc(F)c1,-16%,0%,i,16µM*,18µM*,u
CN1CCCC1CCNc1ccc2sc3ccccc3c(=O)c2c1 (centres undefined),-6%,0%,u,u,-14%,u
Cc1ccc(S(=O)(=O)N(CC(=O)N/N=C/c2ccco2)c2cc(Cl)cc(Cl)c2)cc1,-1%,u,18µM*,20%,u,i
SMILES,TSG101-PTAP inh,PINK1 modulator,KB-V1 MDR tox,SW480 rereplic,MCF10A rerep,KB-3-1 tox
CCN(CC)CCCN(Cc1cc2cc(OC)ccc2[nH]c1=O)C(=O)Nc1ccc(F)cc1,-2%,-1%,i,u,2.9µM*,i
Cc1ccc(S(=O)(=O)Nc2ccccc2/C=N/c2nc3ccccc3n2C)cc1,-3%,29%,i,5%,13µM*,u
CC(C)Nc1nc(-c2cccnc2)nc(-c2ccc(Cl)cc2)c1C#N,-10%,10%,i,21%,23µM*,i
COc1ccc2[nH]cc(CCNc3ccnc(-c4ccc5c(c4)OCO5)n3)c2c1,x,1%,x,x,x,x
CCOC(=O)[C@]12CCC=C1N(Cc1cccc3ccccc13)C(=O)[C@H](CC(=O)NCc1ccccc1)C2,x,-1%,u,x,x,i
Cc1cc2c(cc(C(=O)OCC(=O)NC3CCCCC3)n2C)o1,0%,3%,u,u,26µM*,i
O=S(=O)(c1ccccc1)N1CCC2(CCCN(C(c3ccccc3)c3ccccc3)C2)CC1,x,3%,x,x,x,x
CCOC(=O)c1ccc(N2C(=O)c3[nH]nc(-c4ccc(OC)cc4)c3C2c2ccc(C)cc2)cc1 (centres undefined),x,9%,18µM*,x,x,u
CCOc1ccccc1NC(=O)c1cccc2ccccc12,1%,5%,i,u,u,u
O=S(=O)(c1ccccc1)N1CCN(Cc2cc3c(cc2Br)OCCO3)CC1,-1%,2%,u,-4%,9%,i
N#CC(C#N)=C1SC(=Nc2ccccc2)C(=Nc2ccccc2)N1c1ccccc1,-1%,32µM*,u,u,3.3µM*,21µM*
Cc1ccc2c(c1)Oc1ccc(NC(=O)CCCl)cc1C(=O)N2,-3%,3%,u,u,u,i
Cc1ccc(C(C)NC(=O)/C(C#N)=C\c2c(C)[nH]c3ccccc23)cc1 (centres undefined),-2%,1%[38.3 µM],12µM*,u,u,i
COc1cc(=O)n2c(c1C(=O)N(C)Cc1nonc1C)CCN(Cc1ccccc1F)CC2,x,0%,x,x,x,x
